# Laboratory results reported in PubChem BioAssay.
# Some of the results follow. Unmarked numbers belong to inactive results. Calls of active or inactive are those of the source.
# What was measured:
# [1] = target: Inward rectifier potassium channel 2 (Mus musculus) (UniProt P35561); assay: inhibition of Kir2.1 inward rectifier potassium flux – cell-based, FluxOR thallium flux, duplicate, confirmation (AID 2032;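 active = Primary-screen hit whose thallium flux fell at least 3 control SD below untreated wells in both duplicates, with normal baseline fluorescence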); conditions: Kir2.1-expressing cells, FluxOR thallium flux fluorescence, at 10 µM; hits give low values
# [2] = parental HEK293 cell activity, no Kir2.1 – FluxOR thallium flux, duplicate, single concentration, counter-screen for Kir2.1 inhibitor project, confirmation (AID 2105;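 active = dye signal at least 3 control SD above or below untreated wells in both duplicates, raw fluorescence within 3, either direction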); conditions: parental HEK293 cells, FluxOR thallium flux fluorescence, at 10 µM; 0% = unstimulated blank wells
# [3] = parental CHO-K1 cell activation, no KCNQ2 – FluxOR thallium flux, duplicate, counter-screen for KCNQ2 potentiator project, confirmation (AID 2282;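 active = signal rise of at least 3 SD above the untreated control mean, in both duplicate wells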;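 note: counter screen of KCNQ2 potentiator hits so any rise reflects channel-independent effects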); conditions: parental CHO-K1 cells, FluxOR thallium flux fluorescence; at 10 µM; hits give high values; zero = vehicle mean+3SD, 100% = vehicle-minus-blank window
# [4] = target: Potassium voltage-gated channel subfamily KQT member 1 (Homo sapiens) (UniProt P51787); assay: KCNQ1 activation in stable CHO cells – cell-based, FluxOR thallium flux, selectivity assay for KCNQ2 potentiator project, confirmation (AID 2283;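 active = fluorescence ratio rise of at least 3 SD of vehicle wells above their mean, in both replicate wells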;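 note: 0% = vehicle mean plus 3 SD and 100% = vehicle minus unstimulated blank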); conditions: FluxOR thallium flux fluorescence, at 10 µM, hits give high values, beyond 3SD, as % of vehicle-control signal
# [5] = target: Potassium voltage-gated channel subfamily KQT member 2 (Rattus norvegicus) (UniProt O88943); assay: KCNQ2 potassium channel activity enhancers – cell-based, CHO, FluxOR thallium flux, duplicate, confirmation (AID 2287;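 active = fluorescence ratio rising 3 SD or more over the vehicle control mean in both replicates, plus primary screen hit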;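 note: peak minus minimum thallium fluorescence divided by baseline after K/Tl stimulus; 0% = vehicle mean plus 3 SD and 100% = vehicle minus unstimulated blank difference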); conditions: CHO-KCNQ2 cells, FluxOR thallium flux fluorescence; at 10 µM; hits give high values
# [6] = target: Inward rectifier potassium channel 2 (Mus musculus) (UniProt P35561); assay: PubChem AID 2345; conditions: HEK293 Kir2.1, FluxOR thallium flux fluorescence; at 10 µM; hits give high values;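 note: 0% = vehicle mean plus 3 SD and 100% = vehicle minus no-stimulus blank window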
# [7] = target: Potassium voltage-gated channel subfamily KQT member 2 (Rattus norvegicus) (UniProt O88943); assay: W236L mutant KCNQ2 current enhancers – cell-based, rat KCNQ2 W236L, CHO, automated patch clamp, mechanism study for KCNQ2 potentiator project (AID 2558;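 active = current increase at least 3 SD of the untreated controls above them in both duplicate recordings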); conditions: at 25 µM
# [8] = target: Voltage-gated inwardly rectifying potassium channel KCNH2 (Homo sapiens) (UniProt Q12809); assay: hERG block by Kir2.1 inhibitor candidates – cell-based, thallium flux, counter-screen for Kir2.1 inhibitor project (AID 2236); conditions: hERG-expressing cells, at 10 µM; hits give high values;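 note: host cells are CHO cells stably expressing hERG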
# [9] = target: Potassium channel subfamily K member 9 (Homo sapiens) (UniProt Q9NPC2); assay: human KCNK9 potassium channel blockers – cell-based, selectivity assay for Kir2.1 inhibitor project (AID 2329); conditions: KCNK9-expressing cells, ion flux inhibition, at 10 µM; hits give high values
# [10] = target: Inward rectifier potassium channel 2 (Mus musculus) (UniProt P35561); assay: Kir2.1 potassium current inhibition – cell-based, secondary, automated electrophysiology, Kir2.1 inhibitor project (AID 463252); conditions: Kir2.1 cells, automated patch-clamp current inhibition, at 25 µM; hits give high values
# [11] = nonspecific voltage dye response without TRPC6 – cell-based, parental HEK293, counter-screen for TRPC6 modulator project, confirmation (AID 488924;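 active = membrane potential signal moves up or down beyond 5 SD from buffer-only wells, on both duplicate plates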); conditions: parental HEK293, membrane potential dye fluorescence; at 10 µM
# [12] = membrane potential response modulators in host HEK293 cells – cell-based, second counter-screen, parental HEK293, membrane potential dye, counter-screen for TRPC6 modulator project, confirmation (AID 488926;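 active = membrane potential signal drops by more than 5 SD from the mean control signal, in both duplicate plates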); conditions: parental HEK293, membrane potential dye fluorescence; at 10 µM; after compound, maximal acetylcholine stimulation
# [13] = test system: Transient receptor potential cation channel subfamily C member 4 (mouse); assay: off-target membrane potential effects via mouse TRPC4 – cell-based, HEK293 TRPC4/mu-opioid, membrane potential dye, selectivity assay for TRPC6 modulator project, confirmation (AID 488927;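 active = membrane potential signal moved up or down beyond 5 SD of buffer control wells, in both duplicate plates, actives on both sides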;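 note: plate controls were assay buffer wells for no effect and DAMGO maximal-effect wells for full effect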); conditions: membrane potential fluorescence, at 10 µM
# [14] = test system: TRPC4 (transient receptor potential cation channel C4), mouse; assay: DAMGO-evoked mouse TRPC4 response blockade – cell-based, second screen, HEK293 TRPC4/mu-opioid, membrane potential dye, selectivity assay for TRPC6 modulator project, confirmation (AID 488928;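 active = drop in membrane potential signal beyond 5 SD of the control wells in both duplicate plates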;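 note: TRPC4 counter screen for TRPC6 hits run under conditions tuned for TRPC6 not TRPC4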); conditions: membrane potential dye fluorescence, at 10 µM, stimulated with maximal-effect DAMGO; hits give high values
# [15] = target: Short transient receptor potential channel 6 (Mus musculus) (UniProt Q61143); assay: blockers of TRPC6 cation channel activity – HEK293 cells, membrane potential dye, duplicate, confirmation (AID 488960;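 active = fluorescence ratio falls more than 5 SD below the full-stimulation control mean, in both duplicate runs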); conditions: ACh-evoked depolarization, at 10 µM; hits give high values
# [16] = target: Short transient receptor potential channel 6 (Mus musculus) (UniProt Q61143); assay: mouse TRPC6 channel activators, confirmation, HEK293 cells, membrane potential dye, duplicate (AID 488961;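 active = ratio signal rise beyond 5 SD above unstimulated control wells' mean, seen in both duplicate runs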); conditions: HEK293-TRPC6 membrane potential dye fluorescence, FDSS, at 10 µM; hits give high values
# Potassium voltage-gated channel subfamily KQT member 1 (Homo sapiens), sequence (P51787 whole entry, looked up): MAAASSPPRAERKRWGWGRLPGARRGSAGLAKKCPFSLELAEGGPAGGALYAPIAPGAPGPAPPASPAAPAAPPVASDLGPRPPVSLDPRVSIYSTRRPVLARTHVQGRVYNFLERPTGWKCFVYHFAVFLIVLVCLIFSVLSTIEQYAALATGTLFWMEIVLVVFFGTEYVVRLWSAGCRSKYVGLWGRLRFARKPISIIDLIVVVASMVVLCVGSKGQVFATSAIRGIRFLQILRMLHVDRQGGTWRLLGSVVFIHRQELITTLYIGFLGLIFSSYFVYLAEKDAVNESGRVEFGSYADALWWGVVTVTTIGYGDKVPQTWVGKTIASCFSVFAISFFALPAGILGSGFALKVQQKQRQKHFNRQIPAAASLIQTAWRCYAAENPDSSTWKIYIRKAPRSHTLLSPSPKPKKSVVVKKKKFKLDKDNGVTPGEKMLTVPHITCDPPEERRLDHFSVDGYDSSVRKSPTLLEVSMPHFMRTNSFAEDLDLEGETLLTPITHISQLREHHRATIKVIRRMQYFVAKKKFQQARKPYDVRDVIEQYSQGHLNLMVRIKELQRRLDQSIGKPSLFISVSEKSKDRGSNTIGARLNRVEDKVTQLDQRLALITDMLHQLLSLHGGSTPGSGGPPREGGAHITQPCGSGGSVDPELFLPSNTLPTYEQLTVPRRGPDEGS
# Inward rectifier potassium channel 2 (Mus musculus), sequence (P35561 whole entry, looked up): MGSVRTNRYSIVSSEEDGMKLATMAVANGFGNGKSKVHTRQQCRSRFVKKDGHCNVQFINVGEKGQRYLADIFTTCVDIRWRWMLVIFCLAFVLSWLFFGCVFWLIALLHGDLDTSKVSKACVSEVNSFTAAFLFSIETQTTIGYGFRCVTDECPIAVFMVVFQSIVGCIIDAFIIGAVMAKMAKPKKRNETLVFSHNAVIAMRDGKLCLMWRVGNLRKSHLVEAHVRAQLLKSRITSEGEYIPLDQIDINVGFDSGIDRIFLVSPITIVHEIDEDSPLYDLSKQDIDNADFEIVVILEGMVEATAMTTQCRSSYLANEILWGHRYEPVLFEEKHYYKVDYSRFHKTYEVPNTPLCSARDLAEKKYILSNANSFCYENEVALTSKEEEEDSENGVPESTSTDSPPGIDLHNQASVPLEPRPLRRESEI
# Voltage-gated inwardly rectifying potassium channel KCNH2 (Homo sapiens), sequence (Q12809 whole entry, looked up): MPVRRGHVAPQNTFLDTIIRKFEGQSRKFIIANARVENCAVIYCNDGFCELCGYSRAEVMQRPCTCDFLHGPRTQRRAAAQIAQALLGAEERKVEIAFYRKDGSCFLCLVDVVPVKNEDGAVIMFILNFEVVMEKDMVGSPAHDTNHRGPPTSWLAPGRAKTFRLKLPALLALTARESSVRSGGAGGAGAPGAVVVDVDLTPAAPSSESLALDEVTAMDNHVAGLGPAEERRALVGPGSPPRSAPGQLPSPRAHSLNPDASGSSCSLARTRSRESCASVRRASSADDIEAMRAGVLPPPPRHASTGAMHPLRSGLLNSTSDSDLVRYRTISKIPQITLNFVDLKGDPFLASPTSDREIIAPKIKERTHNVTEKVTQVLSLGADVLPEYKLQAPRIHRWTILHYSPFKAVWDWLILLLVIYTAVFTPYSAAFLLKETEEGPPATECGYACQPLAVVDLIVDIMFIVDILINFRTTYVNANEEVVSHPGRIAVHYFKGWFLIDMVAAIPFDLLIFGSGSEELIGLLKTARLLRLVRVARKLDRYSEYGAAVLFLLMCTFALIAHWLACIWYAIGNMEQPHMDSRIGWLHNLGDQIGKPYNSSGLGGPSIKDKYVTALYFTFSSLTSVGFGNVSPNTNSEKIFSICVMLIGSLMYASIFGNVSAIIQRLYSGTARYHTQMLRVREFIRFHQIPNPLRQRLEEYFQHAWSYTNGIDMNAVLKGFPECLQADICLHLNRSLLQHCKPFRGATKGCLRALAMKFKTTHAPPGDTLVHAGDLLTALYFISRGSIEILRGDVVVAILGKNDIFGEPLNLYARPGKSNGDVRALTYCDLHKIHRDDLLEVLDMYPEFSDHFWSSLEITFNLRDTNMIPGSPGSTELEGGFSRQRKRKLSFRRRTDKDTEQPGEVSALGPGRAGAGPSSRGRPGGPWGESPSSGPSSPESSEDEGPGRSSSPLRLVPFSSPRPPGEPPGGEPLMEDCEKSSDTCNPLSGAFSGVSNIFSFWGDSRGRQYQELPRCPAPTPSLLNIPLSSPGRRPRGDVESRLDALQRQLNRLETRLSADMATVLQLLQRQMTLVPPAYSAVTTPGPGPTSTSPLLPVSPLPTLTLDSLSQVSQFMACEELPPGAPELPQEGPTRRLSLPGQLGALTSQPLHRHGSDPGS
# Short transient receptor potential channel 6 (Mus musculus), sequence (Q61143 whole entry, looked up): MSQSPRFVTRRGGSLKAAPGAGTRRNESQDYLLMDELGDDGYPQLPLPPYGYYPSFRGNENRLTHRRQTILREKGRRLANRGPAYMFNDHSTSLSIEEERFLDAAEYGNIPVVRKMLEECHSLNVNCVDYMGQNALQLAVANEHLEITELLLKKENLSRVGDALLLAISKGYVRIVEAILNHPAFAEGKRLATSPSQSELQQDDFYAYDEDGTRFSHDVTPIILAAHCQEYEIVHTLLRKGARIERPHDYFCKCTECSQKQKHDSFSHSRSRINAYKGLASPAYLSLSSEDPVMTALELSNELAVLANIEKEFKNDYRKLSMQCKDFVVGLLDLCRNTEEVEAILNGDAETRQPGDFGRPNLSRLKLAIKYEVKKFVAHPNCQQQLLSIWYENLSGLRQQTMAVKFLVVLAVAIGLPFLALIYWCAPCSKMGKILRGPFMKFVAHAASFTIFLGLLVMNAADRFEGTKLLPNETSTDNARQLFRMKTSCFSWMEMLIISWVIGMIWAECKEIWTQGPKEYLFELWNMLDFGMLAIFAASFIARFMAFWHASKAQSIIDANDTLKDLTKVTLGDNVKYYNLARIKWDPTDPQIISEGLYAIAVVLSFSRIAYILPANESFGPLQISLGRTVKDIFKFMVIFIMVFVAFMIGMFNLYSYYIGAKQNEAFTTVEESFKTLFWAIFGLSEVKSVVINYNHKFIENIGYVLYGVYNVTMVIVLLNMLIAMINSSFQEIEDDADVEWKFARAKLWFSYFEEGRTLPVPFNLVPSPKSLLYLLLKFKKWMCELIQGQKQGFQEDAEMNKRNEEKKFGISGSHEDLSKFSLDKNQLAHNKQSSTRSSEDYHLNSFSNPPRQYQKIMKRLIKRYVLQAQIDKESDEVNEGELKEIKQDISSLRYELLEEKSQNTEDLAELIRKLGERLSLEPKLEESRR
structure (smiles),measurement,setting,value
COc1cccc(CN(C)CC2CCCN(CCc3ccc(Cl)cc3)C2)c1OC (stereo not drawn),"Tl flux remaining, % of negative control (hits give low values)",[1],49% (active)
same,outcome,[2],inactive
CCC(Cc1ccccc1)NS(=O)(=O)c1ccc2c(c1)NC(=O)CS2 (stereo not drawn),"Tl flux remaining, % of negative control (hits give low values)",[1],62% (active)
same,outcome,[2],inactive
Cc1cccc(NC(=O)CSC(N)=O)c1C,outcome,[1],inactive
same,outcome,[2],inactive
same,activity increase over 3SD of controls,[3],-5%
same,activation over 3SD threshold,[4],-15.2%
same,"potentiation, less the hit threshold",[5],56.1% (active)
same,activity over 3SD threshold,[6],-46.1%
same,outcome,[7],inactive
S=C(Nc1ccc(Br)cc1)NC1CCN(Cc2ccccc2)CC1,"Tl flux remaining, % of negative control (hits give low values)",[1],48% (active)
same,outcome,[2],inactive
same,inhibition,[8],49% (active)
same,outcome,[9],inactive
same,inhibition,[10],4.2% (active)
C=CCc1cc(S(=O)(=O)c2ccc(O)c(CC=C)c2)ccc1O,"Tl flux remaining, % of negative control (hits give low values)",[1],40.5% (active)
same,outcome,[2],inactive
same,outcome,[8],inactive
same,inhibition,[9],79% (active)
same,outcome,[10],inactive
O=C(NCCc1c[nH]c2ccccc12)C1CCN(Cc2ccc(Br)cc2)CC1,"Tl flux remaining, % of negative control (hits give low values)",[1],62% (active)
same,outcome,[2],inactive
same,inhibition,[8],61% (active)
same,outcome,[9],inactive
same,outcome,[10],inactive
same,outcome,[11],inactive
same,outcome,[12],inactive
same,"percent change from control (negative = decrease, positive = increase)",[13],11% (active)
same,inhibition,[14],58% (active)
same,outcome,[15],inactive
same,outcome,[16],inactive
CCCCCCCCCCOC(=O)Cn1c(COc2cccc(OC)c2)[n+](C)c2ccccc21,outcome,[1],inactive
same,outcome,[2],inactive
CCCc1cc(=O)[nH]c(SCC(=O)c2cc(C)n(CCC)c2C)n1,"Tl flux remaining, % of negative control (hits give low values)",[1],60% (active)
same,outcome,[2],inactive
same,outcome,[8],inactive
same,outcome,[9],inactive
same,inhibition,[10],30.9% (active)
Cc1ccc(Nc2c3c(nc4ccccc24)CCC3)cc1,"Tl flux remaining, % of negative control (hits give low values)",[1],16% (active)
same,outcome,[2],inactive
same,inhibition,[8],61% (active)
same,outcome,[9],inactive
same,inhibition,[10],83.9% (active)
Cc1cc(C)nc(SCc2nnc(SCC(=O)OC3CCCCC3)o2)n1,"Tl flux remaining, % of negative control (hits give low values)",[1],28% (active)
same,outcome,[2],inactive
same,outcome,[8],inactive
same,outcome,[9],inactive
same,inhibition,[10],82.2% (active)
COc1ccc(C(CCNCc2ccccc2F)c2ccc(F)cc2)cc1 (stereo not drawn),"Tl flux remaining, % of negative control (hits give low values)",[1],39.5% (active)
same,outcome,[2],inactive
CCOC(=O)NC(C(F)(F)F)(C(F)(F)F)P(=O)(c1ccccc1)c1ccccc1,outcome,[1],inactive
same,outcome,[2],inactive
same,activity increase over 3SD of controls,[3],-3.2%
same,activation over 3SD threshold,[4],-13.6%
same,"potentiation, less the hit threshold",[5],-18.1%
same,activity over 3SD threshold,[6],-34.2%
C/C=C(/C)C(=O)OC1Cc2c(ccc3ccc(=O)oc23)OC1(C)C (stereo not drawn),"Tl flux remaining, % of negative control (hits give low values)",[1],63% (active)
same,outcome,[2],inactive
same,outcome,[8],inactive
same,outcome,[9],inactive
same,outcome,[10],inactive
CCCn1c(C2CCCN2c2nc(-c3ccc(C)cc3)cs2)nc2cc(Cl)c(N3CCCCC3)cc21 (stereo not drawn),outcome,[1],inactive
same,outcome,[2],inactive
same,activity increase over 3SD of controls,[3],12.5% (active)
same,activation over 3SD threshold,[4],-30.1%
same,"potentiation, less the hit threshold",[5],-9.8%
same,activity over 3SD threshold,[6],-27.9%
COc1ccc(C(O)(C2CCCCC2)C(CN2CCCC2)c2ccccc2)cc1 (stereo not drawn),"Tl flux remaining, % of negative control (hits give low values)",[1],49% (active)
same,outcome,[2],inactive
same,outcome,[8],inactive
same,outcome,[9],inactive
same,outcome,[10],inactive
